Test [1] in a line: Tanguay_ZF_120hpf_AXIS_legacy: (Legacy) Oregon State University Tanguay Lab 120 Hour Post-fertilization zebrafish Assay for Body Axis Malformation (AID 2283635). A digest of the protocol: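 Embryos: 5D wild-type, pronase-dechorionated 4 hpf; static exposure 6–120 hpf, 28C, sealed, dark, 1 embryo/well, 0.64% DMSO. 120 hpf axis malformation scored present/absent; dead embryos excluded. Analysed as gain of signal vs DMSO.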

Test [2] is described as follows: Tanguay_ZF_120hpf_EYE_legacy: (Legacy) Oregon State University Tanguay Lab 120 Hour Post-fertilization zebrafish Assay for Eye Malformation (AID 2283636).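 Note: binary presence or absence of eye malformation scored by brightfield in 120 hpf larvae.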 A digest of the protocol: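 Dechorionated Tropical 5D zebrafish embryos, one per well from 6 hpf, static exposure to 120 hpf at 28C, 0.64% DMSO. Eye malformation scored present/absent by brightfield; dead embryos not scored.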

The nature of test [3]: Tanguay_ZF_120hpf_SNOU_legacy: (Legacy) Oregon State University Tanguay Lab 120 Hour Post-fertilization zebrafish Assay for Snout Malformation (AID 2283637). A digest of the protocol:
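Dechorionated tropical 5D wild-type zebrafish embryos exposed statically from 6 to 120 hpf at 28C, one per well, in 0.64% DMSO. Snout malformation scored as present/absent by brightfield at 120 hpf; dead embryos not scored.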

Test [4] in a line: Tanguay_ZF_120hpf_JAW_legacy: (Legacy) Oregon State University Tanguay Lab 120 Hour Post-fertilization zebrafish Assay for Jaw Malformation (AID 2283638).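 For AC50: active means more embryos with jaw malformation than DMSO controls.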 A digest of the protocol:
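Binary jaw-malformation calls at 120 hpf by brightfield imaging; DMSO (0.64% v/v) = baseline. Embryos: 5D wild-type, pronase-dechorionated, one per well from 6 hpf, static exposure, 28C, sealed, dark.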

Test [5] is described as follows: Tanguay_ZF_120hpf_OTIC_legacy: (Legacy) Oregon State University Tanguay Lab 120 Hour Post-fertilization zebrafish Assay for Otic Vesicle Malformation (AID 2283639). A digest of the protocol: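 Tropical 5D wild-type zebrafish embryos were exposed statically in sealed, foil-covered plates at 28C until 120 hpf, with 0.64% (vol/vol) DMSO final. Otic vesicle malformation was scored present/absent by brightfield microscopy, with DMSO as baseline.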

Test [6] can be described thus: Tanguay_ZF_120hpf_BRAI_legacy: (Legacy) Oregon State University Tanguay Lab 120 Hour Post-fertilization zebrafish Assay for Brain Malformation (AID 2283641). A digest of the protocol: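 Read-out: binary brain morphology call at 120 hpf (brightfield), fitted in gain-of-signal direction vs DMSO. Wild-type Tropical 5D embryos, static exposure, 28C, 0.64% DMSO final; 5uM trimethyltin chloride as positive control.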

Test [7] is described as follows: Tanguay_ZF_120hpf_SOMI_legacy: (Legacy) Oregon State University Tanguay Lab 120 Hour Post-fertilization zebrafish Assay for Somite Malformation (AID 2283647). A digest of the protocol: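 Binary brightfield scoring of somite defects at 120 hpf in 5D wild-type larvae; one dechorionated embryo per well, static exposure from 6 hpf, 28C, sealed and dark. Final DMSO 0.64%; trimethyltin chloride 5uM positive control.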

Test [8] can be described thus: Tanguay_ZF_120hpf_PFIN_legacy: (Legacy) Oregon State University Tanguay Lab 120 Hour Post-fertilization zebrafish Assay for Pectoral Fin Malformation (AID 2283648).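 Note: each larva judged yes or no for fin defect by brightfield with dead larvae skipped.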 A digest of the protocol: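 Dechorionated Tropical 5D wild-type zebrafish embryos, one per well, statically exposed from 6 to 120 hpf at 28C with 0.64% DMSO final. Pectoral fin malformation scored present/absent by brightfield at 120 hpf; not scored in dead embryos.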

The nature of test [9]: Tanguay_ZF_120hpf_CFIN_legacy: (Legacy) Oregon State University Tanguay Lab 120 Hour Post-fertilization zebrafish Assay for Caudal Fin Malformation (AID 2283649). A digest of the protocol:
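Dechorionated 5D wild-type zebrafish, static exposure 6–120 hpf, 28C, sealed and dark, 0.64% v/v DMSO final. Binary fin-malformation call at 120 hpf, brightfield; gain of signal vs DMSO baseline.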

Test [10] is described as follows: Tanguay_ZF_120hpf_PIG_legacy: (Legacy) Oregon State University Tanguay Lab 120 Hour Post-fertilization zebrafish Assay for Pigmentation Malformation (AID 2283650). A digest of the protocol: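 Dechorionated Tropical 5D wild-type embryos, one per well from 6 hpf, statically exposed at 28C in the dark until 120 hpf, 0.64% DMSO final. Pigmentation scored present/absent by brightfield microscopy; dead embryos not scored; fitted versus DMSO.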

The nature of test [11]: Tanguay_ZF_120hpf_CIRC_legacy: (Legacy) Oregon State University Tanguay Lab 120 Hour Post-fertilization zebrafish Assay for Circulatory Malformation (AID 2283651). A digest of the protocol: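 Tropical 5D wild-type embryos, dechorionated with pronase at 4 hpf, were placed singly in wells at 6 hpf and exposed statically at 28C to 120 hpf (0.64% DMSO final). Circulatory malformation was scored present/absent by brightfield microscopy.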

Test [12] can be described thus: Tanguay_ZF_120hpf_SWIM_legacy: (Legacy) Oregon State University Tanguay Lab 120 Hour Post-fertilization zebrafish Assay for Swim Bladder Malformation (AID 2283654).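 Note: swim bladder malformation in each larva scored yes or no under brightfield.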 A digest of the protocol:
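Dechorionated wild-type Tropical 5D zebrafish embryos, one per well from 6 hpf, were statically exposed at 28C until 120 hpf in 0.64% DMSO. Swim bladder malformation scored as present/absent by brightfield microscopy; not scored in dead larvae.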

A short description of test [13]: Tanguay_ZF_120hpf_NC_legacy: (Legacy) Oregon State University Tanguay Lab 120 Hour Post-fertilization zebrafish Assay for Notochord and Tail Malformation (AID 2283656). A digest of the protocol: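 Dechorionated 5D zebrafish, 1/well from 6 hpf; static exposure to 120 hpf, 28C, sealed, dark; final DMSO 0.64% v/v. NC scored binary (present/absent); dead embryos not scored. Fit vs DMSO baseline, gain direction.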

A short description of test [14]: Tanguay_ZF_120hpf_TRUN_legacy: (Legacy) Oregon State University Tanguay Lab 120 Hour Post-fertilization zebrafish Assay for Truncated Body (AID 2283655). A digest of the protocol:
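Whole-embryo zebrafish screen: dechorionated 5D embryos, static exposure 6–120 hpf, 28C, sealed foil-covered plates, 0.64% DMSO. Binary truncation call; gain of signal versus DMSO baseline.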

Test [15] in a line: CCTE_Simmons_CellTiterGLO_HEK293T: Viability Assessment in CCTE's Assays for Thyroperoxidase (TPO) Inhibition, Simmons Lab (AID 2283665). A digest of the protocol:
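HEK293T cells in DMEM with 1% FBS were dosed with 8 concentrations (5 nM–87.5 uM final, 0.5% DMSO) for 24 hr at 37C; ATP content was read by CellTiter-Glo luminescence, loss-of-signal versus DMSO, three biological replicates.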

A short description of test [16]: Tanguay_ZF_120hpf_PE_legacy: (Legacy) Oregon State University Tanguay Lab 120 Hour Post-fertilization zebrafish Assay for Pericardial Edema (AID 2283640). A digest of the protocol:
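Static waterborne exposure, 5D wild-type embryos, 28C, to 120 hpf; final DMSO 0.64% (vol/vol). Binary PE call at 120 hpf by brightfield; fitted upward vs DMSO baseline. 5uM trimethyltin chloride as positive control.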

Read-out in test [17]: kallikrein-3 (KLK3), KLK3 (gene 354)
The test can be described thus: LTEA_HepaRG_KLK3: Life Technologies and Expression Analysis (LTEA) Assay for kallikrein-3 (KLK3) using HepaRG (AID 2283652; active = hit-call score of the fitted dose curve at least 0.9, where 1 is the maximum; inactive = score below 0.9). The conditions noted are these: mRNA level, 48 h; actives raise or lower the signal. A digest of the protocol:
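Differentiated human HepaRG cells in serum-free induction medium exposed 48 h in duplicate, eight-point half-log series from 100 uM in 0.5% DMSO. KLK3 mRNA by qRT-PCR, normalised to ACTB, GAPDH, POLR2A; bidirectional fit versus DMSO.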

Read-out in test [18]: solute carrier (SLC22A6), SLC22A6 (gene 9356)
The test can be described thus: LTEA_HepaRG_SLC22A6: Life Technologies and Expression Analysis (LTEA) Assay for solute carrier (SLC22A6) using HepaRG (AID 2283653; active = hit-call score of the fitted dose curve at least 0.9, where 1 is the maximum; inactive = score below 0.9). The conditions noted are these: mRNA level, 48 h; actives raise or lower the signal. A digest of the protocol:
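HepaRG, human liver line; 48 h chemical exposure; 8-pt half-log series from 100 uM in 0.5% DMSO, duplicate wells. Readout: TaqMan qRT-PCR of SLC22A6 mRNA, housekeeping-normalised; bidirectional curve fit vs DMSO baseline.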

Read-out in test [19]: solute carrier (SLC10A1), SLC10A1 (gene 6554)
The test can be described thus: LTEA_HepaRG_SLC10A1: Life Technologies and Expression Analysis (LTEA) Assay for solute carrier (SLC10A1) using HepaRG (AID 2283657; active = hit-call score of the fitted dose curve at least 0.9, where 1 is the maximum; inactive = score below 0.9). The conditions noted are these: mRNA level, 48 h; actives raise or lower the signal. A digest of the protocol:
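HepaRG cells (single lot) exposed 48 h in serum-free induction medium, 8-point half-log series from 100 uM top in 0.5% DMSO, duplicate. SLC10A1 mRNA by qRT-PCR normalised to ACTB, GAPDH, POLR2A; bidirectional fit versus DMSO.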

Read-out in test [20]: matrix metalloproteinase-1 (MMP1), MMP1 (gene 4312)
The test can be described thus: LTEA_HepaRG_MMP1: Life Technologies and Expression Analysis (LTEA) Assay for matrix metalloproteinase-1 (MMP1) using HepaRG (AID 2283658; active = hit-call score of the fitted dose curve at least 0.9, where 1 is the maximum; inactive = score below 0.9). The conditions noted are these: mRNA level, 48 h; actives raise or lower the signal. A digest of the protocol: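 MMP1 transcript read by TaqMan qRT-PCR (Fluidigm array) after 48 h chemical exposure of HepaRG cells in serum-free induction medium. Eight-point half-log series, top 100 uM, 0.5% DMSO vehicle. Bidirectional curve fit against DMSO baseline.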

This note sets out measurements from PubChem BioAssay (EPA / NIEHS).

Records with an inconclusive call do not appear. Activity calls are given as the source filed them. Rule for the calls, unless noted: active = hit-call score of the fitted dose curve at least 0.9, where 1 is the maximum; inconclusive = response in the unintended direction; inactive = score below 0.9.

As to `Fc1ccccc1[C@@H](F)COC1CCC(Nc2ncnc3[nH]ncc23)CC1` (some centres not stated), the call in test [1], in test [2], in test [3], in test [5], in [6] and in test [7] was inactive. Besides, the outcome in test [8], in test [9], in test [10], in test [11], in [12] and in test [13] was inactive. The AC50 in [4] is 38 µM (active).
Regarding `O=C1OC(=O)C2C3C=CC(C3)C12` (configuration not stated), the molecule was called inactive in test [1], in test [2], in test [3], in test [4], in test [5] and in test [6]. Besides, the result in test [7], in test [8], in test [9], in [11], in test [12] and in [14] was inactive. In addition, the molecule was called inactive in [13].
`NC(=O)NO`: the molecule was classed as inactive in [1], in test [2], in test [3], in [4], in test [5] and in test [6]. Moreover, the molecule was classed as inactive in test [8], in test [9], in test [10], in test [11], in [12] and in test [14]. Besides, the result in test [13] and in test [15] was inactive.
As to `COC(=O)c1c(Cl)c(Cl)c(C(=O)OC)c(Cl)c1Cl`, the molecule was called inactive in test [1], in test [2], in test [3], in [4], in test [5] and in test [16]. For the same molecule, the molecule was classed as inactive in test [6], in [7], in test [9], in test [11], in test [12] and in test [13].
`CCCCCCCCCCCCc1ccccc1`: the outcome in [1], in [2], in test [3], in test [4], in test [5] and in test [6] was inactive. The result in test [7], in test [8], in [9], in test [11], in test [12] and in [14] was inactive. For the same molecule, the call in test [13] was inactive.
For `C1N2CN3CN1CN(C2)C3`, the molecule was classed as inactive in test [1], in test [2], in test [3], in [4], in test [5] and in [16]. Further, the result in test [6], in [7], in test [8], in [9], in [11] and in test [12] was inactive. Also, in test [13], the result was inactive.
Turning to `O=C(O)c1cc(N=Nc2ccc(S(=O)(=O)Nc3ccccn3)cc2)ccc1O`, the call in [1], in test [2], in test [3], in test [4], in test [5] and in test [16] was inactive. Moreover, the outcome in test [7], in [8], in test [9], in test [10], in test [12] and in test [14] was inactive. Further, in [13], the molecule was classed as inactive.
With `CC(C)CCCCCCOC(=O)c1ccc(C(=O)OCCCCCCC(C)C)c(C(=O)OCCCCCCC(C)C)c1`, the outcome in test [1], in test [2], in test [3], in [4], in test [5] and in [16] was inactive. Also, the outcome in test [6], in test [7], in test [8], in test [9], in [10] and in test [11] was inactive. The result in [17], in [18], in [12], in test [13], in test [19] and in test [20] was inactive.
Take `CC1(C)C(=O)N(Br)C(=O)N1Br`: the outcome in test [1], in test [2], in [3], in [4], in test [16] and in test [6] was inactive. Also, the molecule was called inactive in test [7], in [8], in test [9], in test [10], in test [11] and in [12]. The call in test [13] was inactive.
